This is an account of results in PubChem BioAssay (NCATS).

Experiment [1] can be described thus: Quantitative High-Throughput drug screen in 47 multiple myeloma cell lines against the NCATS MIPE library collection: SKMM1_PLB cell viability assay (AID 1919863). Further: nearly all actives have a fitted effect of over 35% in size. Particulars: SKMM1 myeloma viability, CellTiter-Glo ATP, 48 h; viability: hits give low values. The procedure, abridged:
(§1)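 Readout: median RLU from CellTiter-Glo after 5 min at room temperature. Preceding step was 48 h drug treatment of 500 cells/well at 37 °C, 5% CO2, with DMSO-only and media-only control wells.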
In general terms: Cellular ATP, detected with luciferase, serves as a proxy for viable cell number.

Experiment [2] can be described thus: Quantitative High-Throughput drug screen in 47 multiple myeloma cell lines against the NCATS MIPE library collection: U266_ATCC cell viability assay (AID 1919864). Further: nearly all actives have a fitted effect of over 35% in size. An outline of the steps: as §1
Experiment [3] in a line: Quantitative High-Throughput drug screen in 47 multiple myeloma cell lines against the NCATS MIPE library collection: XG6_PLB cell viability assay (AID 1919865). Further: nearly all actives have a fitted effect of over 40% in size. The procedure, abridged: as §1
The nature of experiment [4]: Quantitative High-Throughput drug screen in 47 multiple myeloma cell lines against the NCATS MIPE library collection: VP6_DJ cell viability assay (AID 1919867). Further: nearly all actives have a fitted effect of over 40% in size. The procedure, abridged:
as §1

Experiment [5] is described as follows: Quantitative High-Throughput drug screen in 47 multiple myeloma cell lines against the NCATS MIPE library collection: UTMC2_PLB cell viability assay (AID 1919868). Further: nearly all actives have a fitted effect of over 55% in size. The settings on record: CellTiter-Glo ATP luminescence, 48 h; viability (% of DMSO control): at 45.8 µM (top of the series). The procedure, abridged:
as §1

The nature of experiment [6]: Quantitative High-Throughput drug screen in 47 multiple myeloma cell lines against the NCATS MIPE library collection: PCM6_Riken cell viability assay (AID 1919870). Further: nearly all actives have a fitted effect of over 30% in size. The procedure, abridged: as §1
Experiment [7] in a line: Quantitative High-Throughput drug screen in 47 multiple myeloma cell lines against the NCATS MIPE library collection: RPMI8226_ATCC cell viability assay (AID 1919871). Further: nearly all actives have a fitted effect of over 30% in size. An outline of the steps:
as §1

Experiment [8] in a line: Quantitative High-Throughput drug screen in 47 multiple myeloma cell lines against the NCATS MIPE library collection: XG1_PLB cell viability assay (AID 1919866). Further: nearly all actives have a fitted effect of over 35% in size. The procedure, abridged: as §1
Experiment [9] in a line: Quantitative High-Throughput drug screen in 47 multiple myeloma cell lines against the NCATS MIPE library collection: OPM2_DSMZ cell viability assay (AID 1919872). Further: nearly all actives have a fitted effect of over 30% in size. The procedure, abridged: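 CellTiter-Glo ATP luminescence gave viability after 48 h compound treatment at 37C of 500 multiple myeloma cells per well. Normalisation used DMSO-only wells as 100% and media-only wells as 0% viability; primary qHTS of approved and investigational drugs.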

Experiment [10] can be described thus: Quantitative High-Throughput drug screen in 47 multiple myeloma cell lines against the NCATS MIPE library collection: PE2_PLB cell viability assay (AID 1919869). Further: nearly all actives have a fitted effect of over 35% in size. The procedure, abridged:
as §1

Inconclusive results are not listed. Unmarked numbers belong to inactive results. The source made the active and inactive calls. The call rests on the fitted dose curve; in most records, active means well fitted cell-killing curve with a large enough effect; inconclusive means small, poorly fitted or top-dose-only effect, or effect the other way; inactive means no such curve, though single readings can be large or run the other way.
Potency means the concentration at half of the fitted maximal effect.

In the case of `Cn1c(=O)c(-c2c(Cl)cccc2Cl)cc2cnc(Nc3cccc(C(=O)O)c3)nc21`, the Potency in experiment [1] is 2.09 µM (active); in experiment [3], 0.187 µM (active); in [4], 0.235 µM (active); in [6], 0.0469 µM (active). The Potency entry in experiment [2] and in [7] was “inactive” throughout. Further, the viability (% of DMSO control) in [5] is 127% (active).
As for `Cc1nn(Cc2ccccc2Cl)c(C)c1CN(C)CC(O)COc1ccc(Cl)cc1` (stereo unspecified), the Potency in experiment [1] is 3.32 µM (active); in experiment [2], 18.7 µM (active); in experiment [3], 20.9 µM (active); in experiment [8], 20.9 µM (active); in experiment [4], 20.9 µM (active); in [5], 20.9 µM (active). In addition, the values for the Potency in [6] and in [7] were 18.7 µM (active) and 20.9 µM (active), respectively. For the same compound, in [9], the Potency result was “inactive”.
Usually viability stands for a read-out of living cells in per cent, often relative to untreated cells. Consider `COc1ccc(-c2cc3nccn3c(Nc3ncccc3C(N)=O)n2)cc1OC`, for which the viability in experiment [1] was 103%. The Potency was 16.6 µM (active) in experiment [2]; 1.18 µM (active) in experiment [3]; 1.05 µM (active) in [8]; 1.18 µM (active) in experiment [5]; 0.59 µM (active) in [10]; 0.264 µM (active) in [6].
As for `CCN1CCC(n2cc(CNc3cc(Cl)c4ncc(C#N)c(Nc5ccc(F)c(Cl)c5)c4c3)nn2)CC1`, the Potency is 5.9 µM (active) in [1]; 20.9 µM (active) in experiment [2]; 14.8 µM (active) in [3]; 23.5 µM (active) in experiment [8]; 20.9 µM (active) in experiment [6].
With `Cc1ccc(NC(=O)c2ccc(CN3CCN(C)CC3)cc2)cc1Nc1nc(-c2cccnc2)cs1`, the Potency in experiment [1] was 23.5 µM (active); in [2], 23.5 µM (active); in [3], 7.43 µM (active); in experiment [8], 13.2 µM (active); in experiment [4], 8.33 µM (active); in [10], 11.8 µM (active). The Potency in [7] is 18.7 µM (active).
With `Cc1cnc(Nc2cccc(CN3CCOCC3)c2)nc1Nc1cccc(S(=O)(=O)NC(C)(C)C)c1`, the Potency in [1] is 7.43 µM (active); in experiment [3], 1.18 µM (active); in experiment [8] it was 1.05 µM (active); in experiment [4], 2.96 µM (active); in experiment [5] it was 1.18 µM (active); in experiment [10], 1.87 µM (active). Further, the Potency in [6] is 6.62 µM (active). Also, in [2], the Potency result is “inactive”.
`CCOC(=O)N1CCN([N+]([O-])=NOc2cc(ON=[N+]([O-])N3CCN(C(=O)OCC)CC3)c([N+](=O)[O-])cc2[N+](=O)[O-])CC1`: the Potency in experiment [1] is 4.69 µM (active); in [2], 7.43 µM (active); in experiment [3] it was 4.69 µM (active); in experiment [8], 4.18 µM (active); in experiment [4] it was 6.62 µM (active); in experiment [5] it was 8.33 µM (active). For the same compound, the Potency in experiment [10] was 2.96 µM (active); in [6] it was 6.62 µM (active); in experiment [9], 18.7 µM (active).
Take `O=C(O)C1=CC(O)C(O)[C@H](O)C1` (stereo partly specified): the viability in [1] was 118%. In addition, the Potency entry in [2], in experiment [3], in experiment [8], in [10], in experiment [7] and in experiment [9] was “inactive” each time.
As to `Cc1[nH]c(C=C2C(=O)Nc3ccc(S(=O)(=O)N(C)c4cccc(Cl)c4)cc32)c(C)c1C(=O)N1CCN(C)CC1`, the Potency in experiment [1] is 20.9 µM (active); in [2], 23.5 µM (active); in experiment [3] it was 9.35 µM (active); in experiment [8] it was 11.8 µM (active); in experiment [4], 13.2 µM (active); in experiment [5] it was 11.8 µM (active). Besides, the Potency in experiment [10] is 16.6 µM (active); in experiment [6], 14.8 µM (active); in experiment [7], 23.5 µM (active); in experiment [9], 20.9 µM (active).
Take `O=C(c1ccc(C(=O)N2CCC(N3CCCC3)CC2)c(Nc2ccccc2)c1)N1CCC(N2CCCC2)CC1`: the Potency in [1] is 6.62 µM (active). In addition, the Potency result in [2], in experiment [3], in experiment [8], in [5] and in experiment [7] was “inactive” throughout.
As for `CNC1CCC(N(Cc2cccc(-c3ccncc3)c2)C(=O)c2sc3ccccc3c2Cl)CC1` (stereo unspecified), the Potency in [1] is 18.7 µM (active); in experiment [2], 16.6 µM (active); in [3], 8.33 µM (active); in [8], 9.35 µM (active); in experiment [4], 8.33 µM (active); in experiment [5], 10.5 µM (active). Besides, the Potency in [6] was 8.33 µM (active); in [7], 26.4 µM (active).
With `Cc1cnc(CNC(=O)c2c(=O)c3ccc(N4CCCN(C)CC4)nc3n3c2sc2ccccc23)cn1`, the Potency in experiment [1] is 5.75 µM (active); in experiment [2], 1.82 µM (active); in experiment [3], 5.12 µM (active); in [7], 8.12 µM (active). Besides, the Potency result in experiment [8] and in experiment [10] was “inactive” each time.
In the case of `O=C(NC[C@H](O)CO)c1ccncc1Nc1ccc(I)cc1F`, the Potency in experiment [1] is 8.33 µM (active); in experiment [2], 20.9 µM (active); in [3], 7.43 µM (active); in experiment [8] it was 14.8 µM (active); in experiment [4] it was 10.5 µM (active); in experiment [10], 5.26 µM (active). Besides, the figures for the Potency in experiment [6] and in experiment [7] were 16.6 µM (active) and 0.833 µM (active), respectively.
In the case of `OC[C@H]1O[C@@H](O[C@H]2[C@@H](O)[C@@](O)(CO)O[C@@H]2CO)[C@H](O)[C@@H](O)[C@@H]1O`, the viability in experiment [1] is 96.6%. The Potency result in experiment [2], in experiment [3], in experiment [5], in [7] and in experiment [9] was “inactive” in each case. For the same compound, the Potency in [8] is 3.72 µM (active).
As to `COc1ccc2nc3cc(Cl)ccc3c(Nc3cc(CN4CCCC4)c(O)c(CN4CCCC4)c3)c2n1`, the Potency in [1] is 14.8 µM (active); in experiment [2] it was 23.5 µM (active); in experiment [3] it was 14.8 µM (active); in experiment [8] it was 18.7 µM (active); in experiment [10], 18.7 µM (active); in [6], 16.6 µM (active). In experiment [7], the Potency was 18.7 µM (active).
Consider `CN(C(Cc1ccc(OS(=O)(=O)c2cccc3cnccc23)cc1)C(=O)N1CCN(c2ccccc2)CC1)S(=O)(=O)c1cccc2cnccc12` (stereo unspecified), for which the Potency was 9.35 µM (active) in experiment [1]; 13.2 µM (active) in [2]; 13.2 µM (active) in [3]; 3.72 µM (active) in experiment [4]; 6.62 µM (active) in [5].
